We go through seven sequences from the supplement of paper PMC6555819.

Assay in all cases: PBM binding z-score (relative to random genomic background probes); higher = stronger binding; sequences stand for … in GC…GCGATTGACAGCGTAGAATGAAGG
Assay [1] has as its system FXR:RXRa (NR concentration 270 nM, RXRa partner concentration 90 nM). Summed up: (§1)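 On custom Agilent 4×180K arrays, double-stranded probes with 34-nt variable regions carried direct-repeat seeds, single-nucleotide variants, half-site ablations or random human genomic background. Ligand-free nuclear receptor dimers were applied for 1 h, and binding was read with antibodies against each partner (one per run). Binding z-scores come from regression-normalized fluorescence, with the random background probes as reference.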

In assay [2] the test system is LXRa:RXRa (NR concentration 270 nM, RXRa partner concentration 90 nM). Summed up:
as §1

For assay [3], the system named is LXRa homodimer (NR concentration 270 nM). The method, boiled down:
as §1

Assay [4] deals with LXRb:RXRa (NR concentration 270 nM, RXRa partner concentration 90 nM). Summed up: as §1
Assay [5] deals with LXRb homodimer (NR concentration 270 nM). Summed up: as §1
Assay [6] deals with PPARa:RXRa (NR concentration 270 nM, RXRa partner concentration 90 nM). The method, boiled down: as §1
The test system of assay [7] is PPARg:RXRa (NR concentration 180 nM, RXRa partner concentration 90 nM). The method, boiled down:
as §1

The test system of assay [8] is PPARg:RXRa 270nM:90nM, anti-RXR (NR concentration 270 nM, RXRa partner concentration 90 nM). Summed up:
as §1

In assay [9] the test system is PPARg:RXRa 30nM:10nM, anti-RXR (NR concentration 30 nM, RXRa partner concentration 10 nM). Summed up:
as §1

Assay [10] has as its system PPARg:RXRa 90nM:30nM, anti-RXR (NR concentration 90 nM, RXRa partner concentration 30 nM). The method, boiled down:
as §1

The subject of assay [11] is PPARg:RXRa DBDmut IVT, anti-RXR (DBD mutation: RXRa K156A/R161A, NR concentration 270 nM, RXRa partner concentration 90 nM). Summed up:
as §1

Assay [12] deals with PPARg:RXRa IVT, anti-PPARg (NR concentration 270 nM, RXRa partner concentration 90 nM). Summed up:
as §1

Assay [13] has as its system PPARg DBDmut:RXRa IVT, anti-PPARg (DBD mutation: PPARg1 K132A/R137A, NR concentration 270 nM, RXRa partner concentration 90 nM). The method, boiled down:
as §1

Assay [14] deals with PPARg DBDmut IVT, anti-PPARg (DBD mutation: PPARg1 K132A/R137A, NR concentration 270 nM). The method, boiled down:
as §1

The test system of assay [15] is PPARg homodimer (NR concentration 180 nM). Summed up: as §1
In assay [16] the test system is PXR:RXRa (NR concentration 270 nM, RXRa partner concentration 90 nM). Summed up:
as §1

The subject of assay [17] is PXR homodimer (NR concentration 270 nM). The method, boiled down:
as §1

For assay [18], the system named is RARa:RXR (NR concentration 270 nM, RXRa partner concentration 90 nM). The method, boiled down:
as §1

The subject of assay [19] is RARa homodimer (NR concentration 270 nM). Summed up:
as §1

Assay [20] concerns RARb:RXRa (NR concentration 270 nM, RXRa partner concentration 90 nM). Summed up: as §1

On to CGTGCAAGGTCAGCAGGTCAGTGAAAGCGACGTG, for which the PBM binding z-score in assay [1] was 6.34; in assay [2], 4.37; in [3], 0.442; in assay [4], 3.25; in [5] it was -0.32; in assay [6], 5.48. The PBM binding z-score in [7] turned out to be 4.89; in assay [8], 4.92; in assay [9], 1.7; in [10] it was 3.51; in [11] it was 3.36; in assay [12], 3.96. In addition, the PBM binding z-score in assay [13] is -0.142; in assay [14], 0.527; in [15], 2.62; in assay [16] it was 3.87; in assay [17] it was 0.564; in assay [18] it was 4.71. Besides, the results for the PBM binding z-score in [19] and in [20] were 0.769 and 5.35, respectively.

Turning to TCATATAGGTCAACAGGTGAAAGTCCGTAAGTTA, the PBM binding z-score is 6.45 in [1]; 5.39 in assay [2]; 1.85 in assay [3]; 4.2 in [4]; 1.2 in assay [5]; 5.91 in assay [6]. Besides, the PBM binding z-score in assay [7] was 8.36; in assay [8], 7.51; in assay [9], 5.85; in [10], 7.17; in assay [11] it was 7.13; in assay [12] it was 7.59. In addition, the PBM binding z-score was determined as 3.03 in [13]; 1.96 in assay [14]; 3.88 in [15]; 3.49 in assay [16]; 1.08 in assay [17]; 4.84 in [18]. The PBM binding z-score in assay [19] was determined as 2.3; in assay [20], 4.83.

TCTAGCAGGCCAGAGGGTCACTCGAGAGGTACGG: the PBM binding z-score was 0.927 in [1]; 0.659 in assay [2]; -0.59 in assay [3]; 0.806 in [4]; -1.36 in [5]; 2.11 in assay [6]. In addition, the PBM binding z-score was 1.36 in assay [7]; 2.59 in assay [8]; 1.79 in assay [9]; 2.52 in assay [10]; 0.838 in assay [11]; 0.906 in [12]. Also, the PBM binding z-score in assay [13] was -0.167; in [14], -1.13; in assay [15], 0.221; in assay [16] it was 1.24; in [17], -0.669; in assay [18], 2.4. For the same sequence, the PBM binding z-score is -0.335 in assay [19] and 2.19 in assay [20].

Turning to ACTAGCAGGCCAAATTTGGGTCACTCAAACAAAG, the PBM binding z-score in [1] was 0.491; in [2] it was 0.315; in assay [3], -0.377; in assay [4], 0.947; in assay [5], -0.562; in [6], 2.99. The PBM binding z-score in assay [7] amounted to 1.62; in [8], 1.84; in assay [9] it was 0.0732; in assay [10], 1.04; in assay [11], 2.87; in assay [12], 4.17. Also, the PBM binding z-score is 0.302 in [13]; 0.302 in assay [14]; 0.993 in assay [15]; 0.803 in assay [16]; -0.346 in [17]; 1.72 in assay [18]. Moreover, the figures for the PBM binding z-score in [19] and in [20] were -0.199 and 1.54, respectively.

CCTCGGAGGACAACAGGAGGTCAGAGCTGCCAGA: the PBM binding z-score was 1.12 in assay [1]; 2.26 in assay [2]; 1.95 in assay [3]; 1.36 in assay [4]; -0.474 in assay [5]; 1.99 in [6]. Also, the PBM binding z-score is 0.527 in assay [7]; 0.477 in [8]; -0.553 in assay [9]; 0.529 in assay [10]; 0.299 in assay [11]; 0.564 in assay [12]. Besides, the PBM binding z-score in assay [13] was -0.994; in [14], -1.03; in assay [15], 1.72; in [16], 2.02; in assay [17], 0.105; in [18], 2.3. In addition, the PBM binding z-score came to 0.364 in [19] and 2.84 in assay [20].

Turning to ACTAGCAGGCCAAGTTTGGGTCACCCAAACAAAG, the PBM binding z-score was 0.488 in assay [1]; 0.347 in [2]; -0.356 in [3]; 0.836 in [4]; -0.589 in assay [5]; 1.98 in assay [6]. The PBM binding z-score is 0.125 in [7]; 0.213 in assay [8]; -0.577 in assay [9]; -0.0867 in assay [10]; 0.771 in [11]; 1.58 in [12]. For the same sequence, the PBM binding z-score is -0.22 in assay [13]; -0.356 in assay [14]; 0.716 in assay [15]; 1.08 in [16]; -0.637 in [17]; 1.89 in [18]. The PBM binding z-score was -1.22 in assay [19] and 2.06 in assay [20].

As to AGAATGAGGTTAATATCAGGGAAACAGAATACAT, the PBM binding z-score worked out at 1.64 in [1]; 3.39 in assay [2]; 0.149 in assay [3]; 2.17 in assay [4]; 0.272 in assay [5]; 2.98 in assay [6]. The PBM binding z-score in assay [7] worked out at 2.46; in assay [8], 2.14; in assay [9], 0.981; in assay [10], 1.48; in [11], 2.82; in assay [12] it was 2.7. Further, the PBM binding z-score turned out to be 1.02 in [13]; 0.794 in [14]; 0.975 in [15]; 1.2 in [16]; 0.575 in assay [17]; 1.74 in [18]. The PBM binding z-score is 1.04 in assay [19] and 1.55 in [20].
